From PubChem BioAssay (NCATS) come the findings set out here.

Values without a mark were called inactive. Inconclusive results are not listed. Calls of active or inactive are those of the source. Unless noted, the call rests on the fitted dose curve; in most records, active means well fitted curve in the direction sought with a large enough effect; inconclusive means small, poorly fitted or top-dose-only effect, or another doubt; inactive means no such curve, though single readings can be large; an effect the other way counts as inactive or inconclusive.

Experiment [1] addresses DNA repair nuclease/redox regulator APEX1 (Homo sapiens) (UniProt P27695). The experiment is described as follows: qHTS Validation Assay for Inhibitors of the Human Apurinic/apyrimidinic Endonuclease 1 (APE1) (AID 1705;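 further: TAMRA fluorescence gain over two minutes as APE1 cuts a quenched THF abasic duplex; series mostly up to about 57 µM; on the % scale 0 is the no-effect control and ±100 the full control effect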). A digest of the protocol: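 Fluorogenic double-stranded THF abasic-site substrate (5'-TAMRA/3'-BHQ-2), 50 nM final. Enzyme preincubated with compound 15 min at room temperature, then substrate added. Kinetic fluorescence (ex 525/em 598 nm) read three times at 60 s intervals; activity taken as third-minus-first read difference.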
(In general: In qHTS, concentration-response curves come from the screen itself.)

Experiment [2] is described as follows: Counterscreen for APE1 Inhibitors: Fluorescent Dye Displacement Validation Assay (AID 1707).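 Further: plate controls were ThO with dsDNA and no compound for no effect and ThO without dsDNA for full effect.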 A digest of the protocol: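 Thiazole Orange (250 nM) bound to 50 nM TAMRA-labelled dsDNA with tetrahydrofuran abasic site; displacement by DNA-binding compounds lowers fluorescence. Buffer 50 mM Tris-HCl pH 7.5, 50 mM NaCl, 2 mM MgCl2, 0.01% Tween-20; endpoint read at 480/540 nm.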
In general terms: A counterscreen serves to expose hits that act by an unwanted route or on another target.

The nature of experiment [3]: qHTS for differential inhibitors of proliferation of Plasmodium falciparum line 7G8 (AID 1815).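 Further: potency means the concentration at half of the fitted maximal effect; parasite growth measured after three days of incubation.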
Experiment [4] is described as follows: qHTS for differential inhibitors of proliferation of Plasmodium falciparum line GB4 (AID 1816).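 Further: potency means the concentration at half of the fitted maximal effect; parasite growth measured after 72 h incubation.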 Particulars: Potency: Plasmodium falciparum GB4 proliferation inhibition.
Experiment [5] is described as follows: qHTS for differential inhibitors of proliferation of Plasmodium falciparum line 3D7 (AID 1876). Further: potency means the concentration at half of the fitted maximal effect.
Experiment [6] can be described thus: qHTS for differential inhibitors of proliferation of Plasmodium falciparum line Dd2 (AID 1882).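 Further: series mostly up to about 29 µM; compound exposure of 72 h on infected erythrocytes; plate controls were DMSO vehicle for no effect and 0.29 µM artemisinin for full effect; nearly all actives have a fitted effect of over 65% in size.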 As to conditions: Potency: Plasmodium falciparum Dd2 proliferation inhibition. A digest of the protocol:
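SYBR Green I DNA fluorescence read-out, ex 485/em 535 nm. Signals were normalized to 0.29 uM artemisinin and DMSO wells, then corrected using vehicle-only plates flanking each stack. Parasite growth ran 72 h in erythrocytes before lysis.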

A short description of experiment [7]: qHTS for differential inhibitors of proliferation of Plasmodium falciparum line W2 (AID 1883).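 Further: potency means the concentration at half of the fitted maximal effect; parasites grown with compound for 72 h before lysis and staining.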 Particulars: Potency: Plasmodium falciparum W2 proliferation inhibition.
A short description of experiment [8]: qHTS Assay for Modulators of Human Peripheral Myelin Protein 22 (PMP22) Expression/Activity (AID 1967; active means well fitted curve in the direction sought with a large enough effect in the signal ratio; the % refers to the signal ratio;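 further: 0% = untreated cells and 100% end not stated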). A digest of the protocol:
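Mouse MSC80 Schwann cells carrying Pmp22 promoter–green click beetle luciferase plus EF-alpha–red luciferase control, dosed 24 h at 37 °C. Dual-filter luminescence, overlap-corrected; %Activity from green/red ratio normalised to untreated cells, concentration-response curves fitted.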

In experiment [9] the target is Ferritin light chain (Equus caballus) (UniProt P02791). In words: qHTS Validation Assay for Identification of Novel General Anesthetics (AID 2323). Further: series mostly up to about 77 µM; on the % scale 0 is the no-effect control and ±100 the full control effect. Put shortly: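 Horse-spleen apoferritin (10 uM) in PBS with 50% saturated 1-aminoanthracene; compounds pin-transferred, 10 min at room temperature. Fluorescence read at 380/535 nm, normalized to free 1-AMA and 1-AMA/apoferritin values; four-parameter Hill fit.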

Experiment [10] addresses ATP-dependent DNA helicase Q1 (Homo sapiens) (UniProt P46063). The experiment is described as follows: qHTS Validation Assay for Inhibitors of RecQ-Like Dna Helicase 1 (RECQ1) (AID 2353).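 Further: plate controls were DMSO vehicle for no effect and enzyme-free control for full effect.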 Put shortly: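 50 nM RECQ1T1 preincubated 15 min with compound in Tris pH 8.0 buffer with MgCl2, DTT, Tween-20 and 2.5 ug/ml poly(dI-dC); started with 200 nM TAMRA/BHQ-2 forked duplex and 2 mM ATP. Unwinding read as fluorescence (525/598 nm), two reads 2 h apart.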

The target of experiment [11] is RecQ-like DNA helicase BLM (Homo sapiens) (UniProt P54132). In words: qHTS Validation Assay for Inhibitors of Bloom's syndrome helicase (BLM) (AID 2364).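 Further: plate controls were DMSO vehicle for no effect and enzyme-free control for full effect.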 A digest of the protocol: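 BLM 50 nM in 25 mM Tris-HCl pH 8.0, 5 mM NaCl, 2 mM MgCl2, 1 mM DTT, 0.01% Tween-20, 2.5 ug/ml poly(dI-dC); 15 min cpd preinc, RT. Start: 200 nM forked DNA + 2 mM ATP (final). TAMRA read, 2 reads 2 h apart.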

Experiment [12] is described as follows: Validation screen for small molecules that induce DNA re-replication in MCF 10A normal breast cells (AID 463097). Further: 0% is about no effect; nearly all actives have a fitted effect of over 60% in size. A digest of the protocol:
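MCF 10A cells exposed to compound 48 hr at 37 C, 5% CO2, then Hoechst-stained 40 min. Laser-scanning imaging of nuclear DNA content (405 nm ex, 500-530 nm em); re-replication scored as rise in nuclei with elevated fluorescence intensity.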

For experiment [13], the target named is Thyrotropin receptor (Homo sapiens) (UniProt P16473). In words: qHTS Assay for Antagonists of the Thyroid Stimulating Hormone Receptor (AID 488980). Further: series mostly up to about 58 µM; 0% is about no effect. Put shortly:
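TSHR-transfected HEK293 cells (2000/well) in HEPES-buffered HBSS with 70 uM RO 20-1724 were stimulated with 4 nM TSH (EC80, final) in the presence of compound. cAMP was measured by HTRF competition after lysis and 30 min at RT.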

The target in experiment [14] is Galactokinase (Homo sapiens) (UniProt P51570). The experiment is described as follows: qHTS Validation Assay for Inhibitors of Human Galactokinase (GALK) (AID 493189). Further: 0% is about no effect. Put shortly: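 GALK (5 nM) with 35 uM ATP and 100 uM galactose in HEPES pH 8.0 with MgCl2, NaCl, DTT and BSA. Reaction ran 1 h at room temperature. Residual ATP read by Kinase-Glo Plus luminescence.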

Experiment [15] in a line: Validation screen for small molecules that induce DNA re-replication in SW480 colon adenocarcinoma cells (AID 504364). Further: 0% is about no effect. A digest of the protocol:
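SW480 cells seeded at 250 per well were exposed to compound or DMSO for 48 hr at 37 C, 5% CO2, then stained with Hoechst for 40 min. DNA content per nucleus was imaged (405 nm ex, 500-530 nm em).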

For experiment [16], the target named is Endonuclease 4 (Escherichia coli (strain K12)) (UniProt P0A6C1). The experiment is described as follows: Counterscreen for APE1 Inhibitors: qHTS Validation Assay for Inhibitors of Endonuclease IV (AID 1708). Further: on the % scale 0 is the no-effect control and ±100 the full control effect. A digest of the protocol: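 2 nM enzyme was preincubated with compounds for 15 min at room temperature in 50 mM Tris-HCl pH 7.5, 50 mM NaCl, 2 mM MgCl2, 1 mM DTT, 0.01% Tween-20. 50 nM THF-abasic TAMRA/BHQ-2 duplex substrate started the reaction.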

A short description of experiment [17]: Quantitative high throughput screen for delayed death inhibitors of the malarial parasite plastid, 48 hour incubation (AID 488752). Further: on the % scale 0 is the no-effect control and ±100 the full control effect; nearly all actives have a fitted effect of over 65% in size. Put shortly: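 Erythrocytes infected with P. falciparum carrying an integrated firefly luciferase reporter (2% hematocrit, 0.1% parasitemia final) were exposed to compounds in RPMI 1640/0.5% Albumax for 48 h at 37 C, 5% CO2. Growth inhibition was scored as reduced luminescence.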

Experiment [18] deals with M-phase phosphoprotein 8 (Homo sapiens) (UniProt Q99549). In words: qHTS Validation Assay for Inhibitors for MPP8 Chromodomain Interactions with Methylated Histone Tails (AID 488949). Further: top concentration of the series differs between compounds; on the % scale 0 is the no-effect control and ±100 the full control effect; nearly all actives have a fitted effect of over 55% in size. A digest of the protocol:
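MPP8 (50 nM) was pre-bound to 50 nM biotinylated H3(1-18)K9me3 peptide in PBS pH 7.4 with 0.01% Tween-20. Compounds were then added for 30 min at room temperature, and complex disruption was read by AlphaScreen with streptavidin donor and nickel-chelate acceptor beads.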

The target in experiment [19] is Transient receptor potential cation channel subfamily V member 1 (Homo sapiens) (UniProt Q8NER1). In words: HTS Assay for Compounds that Act as Enhancers of the Vanilloid Receptor 1 (AID 488979). Further: 0% is about no effect. Put shortly: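 TRPV1-expressing cells loaded with Fluo-8 calcium dye; compounds added and calcium influx read kinetically for 3 min (agonist phase), then capsaicin at EC20 added and read 2 min more for enhancement. Fluorescence ex 480/em 520 nm.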

The target in experiment [20] is Thyrotropin-releasing hormone receptor (Homo sapiens) (UniProt P34981). In words: qHTS for Small Molecule Agonists and Allosteric Enhancers of Human TRH Receptor: Validation Screen for Agonists (AID 493127;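 active means calcium activation more than 3 SD above the typical response in the agonist read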;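 further: intracellular calcium rise by fluo-8 fluorescence before TRH EC20 addition; 0% is about no effect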). Particulars: TRH receptor agonist cell assay; at 2 µM; stronger effect = higher value. A digest of the protocol: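 TRHR-expressing cells were plated overnight in serum-containing medium, then loaded with fluo-8 calcium dye at room temperature for 30 min–1.5 h. After a 10 s baseline, compound was pin-transferred and calcium fluorescence (ex 480/em 530) read kinetically for agonist response.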

Experiment [21] concerns the target Rap guanine nucleotide exchange factor 3 (Homo sapiens) (UniProt O95398). The experiment is described as follows: Counterscreen qHTS for agonist of cAMP-regulated guanine nucleotide exchange factor 3 (EPAC1) (AID 1645889). Further: potency means the concentration at half of the fitted maximal effect; nearly all actives have a fitted effect of over 40% in size. A digest of the protocol:
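Measured: fluorescence of BODIPY-GDP bound to Rap1B, which falls as exchange proceeds. Conditions include 50 uM competing GDP, 5 and 30 min reads, and a later cAMP challenge for antagonist detection.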

Chain of DNA repair nuclease/redox regulator APEX1 (Homo sapiens) (P27695 whole entry, looked up): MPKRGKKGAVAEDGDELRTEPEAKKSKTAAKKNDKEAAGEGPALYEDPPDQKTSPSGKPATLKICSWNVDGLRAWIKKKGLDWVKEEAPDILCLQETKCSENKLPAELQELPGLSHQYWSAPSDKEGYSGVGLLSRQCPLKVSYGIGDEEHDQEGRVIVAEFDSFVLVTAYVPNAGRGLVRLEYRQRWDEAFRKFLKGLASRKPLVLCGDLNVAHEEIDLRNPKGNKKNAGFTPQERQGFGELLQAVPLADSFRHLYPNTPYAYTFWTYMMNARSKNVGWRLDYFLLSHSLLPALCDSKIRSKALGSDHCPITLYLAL
Chain of ATP-dependent DNA helicase Q1 (Homo sapiens) (P46063 whole entry, looked up): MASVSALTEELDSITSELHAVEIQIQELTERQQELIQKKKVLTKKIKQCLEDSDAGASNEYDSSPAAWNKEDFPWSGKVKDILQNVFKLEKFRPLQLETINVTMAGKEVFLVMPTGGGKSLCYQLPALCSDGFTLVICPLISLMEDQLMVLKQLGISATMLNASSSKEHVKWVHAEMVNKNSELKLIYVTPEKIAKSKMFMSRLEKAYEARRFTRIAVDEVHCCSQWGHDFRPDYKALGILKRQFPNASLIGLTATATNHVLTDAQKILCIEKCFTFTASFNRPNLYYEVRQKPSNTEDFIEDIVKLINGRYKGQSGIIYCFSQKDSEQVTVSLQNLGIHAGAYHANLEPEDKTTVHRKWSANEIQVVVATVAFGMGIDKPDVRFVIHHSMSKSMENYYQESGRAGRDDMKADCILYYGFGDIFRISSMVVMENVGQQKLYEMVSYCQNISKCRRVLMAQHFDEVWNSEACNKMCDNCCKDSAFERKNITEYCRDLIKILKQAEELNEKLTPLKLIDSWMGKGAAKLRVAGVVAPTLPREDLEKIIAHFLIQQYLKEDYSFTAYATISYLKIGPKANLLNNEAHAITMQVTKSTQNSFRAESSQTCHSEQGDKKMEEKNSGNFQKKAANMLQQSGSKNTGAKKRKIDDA
Chain of Thyrotropin receptor (Homo sapiens) (P16473 whole entry, looked up): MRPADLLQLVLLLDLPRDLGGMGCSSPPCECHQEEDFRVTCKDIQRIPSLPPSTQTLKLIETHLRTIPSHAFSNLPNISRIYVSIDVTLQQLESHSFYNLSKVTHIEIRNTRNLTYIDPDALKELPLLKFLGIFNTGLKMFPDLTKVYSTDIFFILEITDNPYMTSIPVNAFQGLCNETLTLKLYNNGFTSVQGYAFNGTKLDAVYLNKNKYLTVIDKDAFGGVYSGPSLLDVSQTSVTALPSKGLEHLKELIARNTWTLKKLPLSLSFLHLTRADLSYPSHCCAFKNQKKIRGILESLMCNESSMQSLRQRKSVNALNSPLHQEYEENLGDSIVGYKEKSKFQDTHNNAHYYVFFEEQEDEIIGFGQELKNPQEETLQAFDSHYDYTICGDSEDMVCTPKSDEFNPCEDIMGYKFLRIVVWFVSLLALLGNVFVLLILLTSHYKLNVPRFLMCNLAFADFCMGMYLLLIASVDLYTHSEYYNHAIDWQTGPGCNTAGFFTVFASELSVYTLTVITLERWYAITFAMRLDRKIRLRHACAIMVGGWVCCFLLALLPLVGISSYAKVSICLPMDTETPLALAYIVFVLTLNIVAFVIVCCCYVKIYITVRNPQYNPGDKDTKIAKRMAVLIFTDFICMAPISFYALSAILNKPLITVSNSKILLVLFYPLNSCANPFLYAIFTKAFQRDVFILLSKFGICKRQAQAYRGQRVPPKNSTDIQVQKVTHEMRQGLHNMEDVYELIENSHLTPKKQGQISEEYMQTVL
Chain of Galactokinase (Homo sapiens) (P51570 whole entry, looked up): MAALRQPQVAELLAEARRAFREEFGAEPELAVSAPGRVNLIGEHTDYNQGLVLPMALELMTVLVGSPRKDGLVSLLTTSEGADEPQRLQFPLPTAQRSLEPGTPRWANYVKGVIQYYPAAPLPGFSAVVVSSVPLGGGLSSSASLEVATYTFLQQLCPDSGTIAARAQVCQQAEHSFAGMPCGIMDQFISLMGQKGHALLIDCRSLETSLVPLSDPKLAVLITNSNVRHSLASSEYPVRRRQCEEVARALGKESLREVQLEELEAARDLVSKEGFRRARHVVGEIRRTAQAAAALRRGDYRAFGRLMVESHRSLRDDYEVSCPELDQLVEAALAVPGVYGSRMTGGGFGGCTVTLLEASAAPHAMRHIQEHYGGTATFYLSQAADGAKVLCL
Chain of Ferritin light chain (Equus caballus) (P02791 2-175 limits assumed): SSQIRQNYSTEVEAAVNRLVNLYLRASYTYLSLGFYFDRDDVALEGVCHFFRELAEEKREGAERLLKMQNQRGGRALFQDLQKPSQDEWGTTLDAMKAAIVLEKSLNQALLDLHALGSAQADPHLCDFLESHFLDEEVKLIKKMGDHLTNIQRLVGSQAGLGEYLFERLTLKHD
Chain of RecQ-like DNA helicase BLM (Homo sapiens) (P54132 whole entry, looked up): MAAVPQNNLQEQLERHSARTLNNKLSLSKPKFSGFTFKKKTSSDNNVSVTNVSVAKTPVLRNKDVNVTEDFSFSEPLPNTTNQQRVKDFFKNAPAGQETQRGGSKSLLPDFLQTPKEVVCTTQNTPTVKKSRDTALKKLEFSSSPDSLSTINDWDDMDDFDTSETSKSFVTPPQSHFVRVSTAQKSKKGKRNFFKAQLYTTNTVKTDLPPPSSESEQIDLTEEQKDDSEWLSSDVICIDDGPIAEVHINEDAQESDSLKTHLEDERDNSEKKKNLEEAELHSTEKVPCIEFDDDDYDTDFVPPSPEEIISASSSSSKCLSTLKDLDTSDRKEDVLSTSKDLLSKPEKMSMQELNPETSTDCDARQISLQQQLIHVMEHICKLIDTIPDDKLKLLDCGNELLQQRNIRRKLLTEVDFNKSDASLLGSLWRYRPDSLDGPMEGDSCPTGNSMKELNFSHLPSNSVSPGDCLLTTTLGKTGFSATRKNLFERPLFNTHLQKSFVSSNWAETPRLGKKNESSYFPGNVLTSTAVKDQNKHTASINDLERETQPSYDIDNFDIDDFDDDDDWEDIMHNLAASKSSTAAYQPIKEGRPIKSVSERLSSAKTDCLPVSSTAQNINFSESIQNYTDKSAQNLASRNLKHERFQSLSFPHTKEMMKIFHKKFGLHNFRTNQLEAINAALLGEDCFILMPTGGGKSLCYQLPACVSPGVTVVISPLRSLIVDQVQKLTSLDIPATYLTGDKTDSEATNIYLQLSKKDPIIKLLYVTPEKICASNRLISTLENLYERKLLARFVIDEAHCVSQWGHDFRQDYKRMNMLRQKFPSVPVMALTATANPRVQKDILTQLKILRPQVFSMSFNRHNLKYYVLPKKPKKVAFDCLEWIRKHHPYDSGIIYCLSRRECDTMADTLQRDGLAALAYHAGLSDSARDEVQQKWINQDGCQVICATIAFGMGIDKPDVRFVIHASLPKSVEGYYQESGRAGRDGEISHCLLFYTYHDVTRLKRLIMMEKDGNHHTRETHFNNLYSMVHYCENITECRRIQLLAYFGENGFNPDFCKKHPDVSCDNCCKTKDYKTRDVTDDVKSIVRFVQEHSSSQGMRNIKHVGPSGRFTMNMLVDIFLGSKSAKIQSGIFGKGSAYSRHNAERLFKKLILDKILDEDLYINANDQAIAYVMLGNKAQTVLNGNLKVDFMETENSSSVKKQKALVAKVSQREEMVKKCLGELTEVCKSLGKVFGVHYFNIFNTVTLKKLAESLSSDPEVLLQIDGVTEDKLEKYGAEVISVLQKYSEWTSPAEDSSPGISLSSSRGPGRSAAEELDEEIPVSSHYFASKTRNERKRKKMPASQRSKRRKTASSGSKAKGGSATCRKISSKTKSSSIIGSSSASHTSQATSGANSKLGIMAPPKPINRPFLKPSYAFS
Chain of M-phase phosphoprotein 8 (Homo sapiens) (Q99549 whole entry, looked up): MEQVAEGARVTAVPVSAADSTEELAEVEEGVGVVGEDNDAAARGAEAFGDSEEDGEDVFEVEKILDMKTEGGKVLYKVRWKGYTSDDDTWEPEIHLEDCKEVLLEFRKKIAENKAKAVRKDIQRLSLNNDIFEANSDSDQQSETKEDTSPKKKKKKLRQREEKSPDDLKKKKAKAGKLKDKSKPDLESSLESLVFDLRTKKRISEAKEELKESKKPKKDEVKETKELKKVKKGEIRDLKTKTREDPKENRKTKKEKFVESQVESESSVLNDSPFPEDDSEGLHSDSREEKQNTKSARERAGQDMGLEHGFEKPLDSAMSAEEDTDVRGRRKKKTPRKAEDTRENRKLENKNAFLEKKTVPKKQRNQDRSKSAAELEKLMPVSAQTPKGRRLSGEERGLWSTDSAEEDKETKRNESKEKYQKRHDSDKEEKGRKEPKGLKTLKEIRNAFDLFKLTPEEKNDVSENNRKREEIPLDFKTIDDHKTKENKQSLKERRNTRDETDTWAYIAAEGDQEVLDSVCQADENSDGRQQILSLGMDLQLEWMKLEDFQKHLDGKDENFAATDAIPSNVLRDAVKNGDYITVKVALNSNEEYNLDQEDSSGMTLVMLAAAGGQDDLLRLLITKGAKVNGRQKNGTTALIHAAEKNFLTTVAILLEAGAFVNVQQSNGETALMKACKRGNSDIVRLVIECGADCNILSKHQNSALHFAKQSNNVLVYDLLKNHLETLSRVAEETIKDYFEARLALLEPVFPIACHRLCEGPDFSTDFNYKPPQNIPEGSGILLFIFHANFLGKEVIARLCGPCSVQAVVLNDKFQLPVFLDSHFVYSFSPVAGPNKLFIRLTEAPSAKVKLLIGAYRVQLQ
Chain of Thyrotropin-releasing hormone receptor (Homo sapiens) (P34981 whole entry, looked up): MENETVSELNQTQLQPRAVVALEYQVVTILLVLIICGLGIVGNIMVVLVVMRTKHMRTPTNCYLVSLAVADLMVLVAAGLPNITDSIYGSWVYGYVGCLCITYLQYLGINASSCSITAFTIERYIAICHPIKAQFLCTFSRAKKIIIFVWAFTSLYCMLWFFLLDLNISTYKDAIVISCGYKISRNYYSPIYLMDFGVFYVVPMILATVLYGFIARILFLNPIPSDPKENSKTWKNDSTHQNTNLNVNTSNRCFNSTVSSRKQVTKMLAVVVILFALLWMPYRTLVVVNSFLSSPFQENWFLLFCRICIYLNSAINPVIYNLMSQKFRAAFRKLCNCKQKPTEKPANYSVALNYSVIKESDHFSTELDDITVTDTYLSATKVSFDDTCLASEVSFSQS

As to `CN1CCN(CC/C=C2/c3ccccc3Sc3ccc(S(=O)(=O)N(C)C)cc32)CC1`, the Potency result in experiment [1], in [6], in [11], in [12] and in [15] was “inactive” in each case. Moreover, the result in experiment [2], in experiment [8], in experiment [9], in [10], in [13] and in experiment [14] was inactive. The Potency was 7.08 µM (active) in [3], 11.2 µM (active) in experiment [4], 10 µM (active) in experiment [5] and 5.01 µM (active) in [7].
For `C#C[C@]1(O)CC[C@H]2C3CCC4=Cc5oncc5CC4(C)C3CCC21C` (stereo not given in full), the Potency result in experiment [1], in [16], in experiment [6], in [17], in experiment [18] and in [15] was “inactive” throughout. The molecule was classed as inactive in experiment [2], in experiment [10], in [19], in experiment [13] and in [14]. Further, the Potency in experiment [3] and in [7] was 8.91 µM (active) in each case. Moreover, the activation in [20] is 1.44%.
With `O=C(NCCC1CCCCN1S(=O)(=O)c1ccc(Cl)cc1)C(=O)NCc1ccco1` (stereo not given), the Potency in [21] is 89.1 µM (active).
